Values joined by “and” are separate entries in the source; they are usually repeats but may differ in a detail not shown here. Identical values can stand only once. Records with an inconclusive call do not appear. For some assays here: Potency and affinity values are given separately. Active and inactive are the calls of the source. Unless noted, no cut-off is given here; in the data, nearly all actives have AC50 up to about 26 µM.
Key:
[1] = biological target: ATP-dependent translocase ABCB1 (Homo sapiens) (UniProt P08183); test: P-glycoprotein substrate transport blockade – cell-based (AID 377; in the data active = fluorescence slope change above about 50%); details: MDR1-expressing cells, fluorescent substrate accumulation slope; stronger effect = higher value; concentration not given here
ATP-dependent translocase ABCB1 (Homo sapiens), sequence (P08183 whole entry, looked up): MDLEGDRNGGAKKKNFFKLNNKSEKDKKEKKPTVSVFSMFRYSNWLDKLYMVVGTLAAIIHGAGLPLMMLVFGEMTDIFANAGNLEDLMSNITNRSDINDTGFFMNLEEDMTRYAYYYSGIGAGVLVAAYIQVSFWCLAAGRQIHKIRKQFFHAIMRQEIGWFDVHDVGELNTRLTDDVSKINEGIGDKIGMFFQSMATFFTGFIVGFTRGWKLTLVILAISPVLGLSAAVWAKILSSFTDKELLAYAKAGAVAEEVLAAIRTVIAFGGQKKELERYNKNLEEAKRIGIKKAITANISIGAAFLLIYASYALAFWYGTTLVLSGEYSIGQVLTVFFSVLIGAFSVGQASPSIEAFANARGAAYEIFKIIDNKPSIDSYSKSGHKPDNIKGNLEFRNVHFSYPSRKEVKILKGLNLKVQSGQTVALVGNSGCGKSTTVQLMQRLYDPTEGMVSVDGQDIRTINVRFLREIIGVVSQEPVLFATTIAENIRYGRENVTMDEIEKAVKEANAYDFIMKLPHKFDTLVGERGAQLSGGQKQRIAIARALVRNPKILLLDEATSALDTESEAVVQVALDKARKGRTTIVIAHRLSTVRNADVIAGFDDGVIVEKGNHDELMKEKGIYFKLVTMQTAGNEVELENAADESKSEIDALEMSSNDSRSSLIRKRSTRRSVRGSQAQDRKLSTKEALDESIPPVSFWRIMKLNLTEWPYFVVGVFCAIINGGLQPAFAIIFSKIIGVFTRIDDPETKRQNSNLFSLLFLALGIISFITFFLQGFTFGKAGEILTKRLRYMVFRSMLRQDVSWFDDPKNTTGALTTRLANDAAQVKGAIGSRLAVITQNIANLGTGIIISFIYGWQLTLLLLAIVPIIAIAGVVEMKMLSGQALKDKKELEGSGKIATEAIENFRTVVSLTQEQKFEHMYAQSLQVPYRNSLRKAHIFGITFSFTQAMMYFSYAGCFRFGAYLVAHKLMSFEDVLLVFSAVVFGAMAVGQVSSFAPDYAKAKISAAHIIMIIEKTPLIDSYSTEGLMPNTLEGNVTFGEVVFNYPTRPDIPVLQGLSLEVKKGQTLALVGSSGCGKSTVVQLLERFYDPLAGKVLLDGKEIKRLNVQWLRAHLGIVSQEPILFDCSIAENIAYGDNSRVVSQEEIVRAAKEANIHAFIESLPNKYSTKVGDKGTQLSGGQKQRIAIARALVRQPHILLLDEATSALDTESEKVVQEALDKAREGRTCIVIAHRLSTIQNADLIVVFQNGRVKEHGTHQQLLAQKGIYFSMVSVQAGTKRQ

[2] = tested on: Aerobactin synthetase IucA (Klebsiella pneumoniae); test: inhibition of K. pneumoniae IucA enzyme – biochemical, Tocris library, absorbance (AID 1345561; call rule not given here;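 note: 100% = enzyme without compound and 0% = no enzyme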); details: purified IucA enzyme assay, absorbance (OD) read-out; stronger effect = lower value;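 tested at 8 µM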
[3] = restoration of touch response, mutant HTT neurons – whole organism, C. elegans mechanosensory neurons, N-terminal huntingtin (AID 1599); details: C. elegans polyQ-huntingtin mechanosensory neurons, stronger effect = higher value
[4] = GFP-Q80 aggregate reduction, neuronal-like cells, cell-based, NGF-treated PC12, GFPQ80 (AID 1614); details: PC12 NGF-treated GFP-polyQ80 inclusion reduction;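 note: lower means fewer inclusions and 0 means no inclusions at all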
[5] = viability loss in pontine glioma line – cell-based, SU-DIPG-XVII, MIPE5.0, CellTiter-Glo, qHTS, dose response (AID 1347060); details: CellTiter-Glo ATP luminescence;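 for AC50: cells exposed to compound for 48 hours before viability readout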
[6] = viability loss in pontine glioma line – cell-based, SU-DIPG-XIII, MIPE5.0, CellTiter-Glo, qHTS, dose response (AID 1347064; cut-off not given, nearly all actives have AC50 up to about 23 µM); details: CellTiter-Glo ATP luminescence
[7] = JHH-DIPG-1 glioma cell viability, MIPE5.0 library, CellTiter-Glo luminescence, qHTS (AID 1347067); details: JHH-DIPG-1 glioma viability, CellTiter-Glo ATP luminescence;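 note: cells exposed to compound for 48 hours before readout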
[8] = growth inhibition of DIPG cells – cell-based, MIPE5.0 library, qHTS (AID 1347068; cut-off not given, nearly all actives have IC50 up to about 30 µM); details: SU-DIPG-XXV viability
[9] = viability loss in pontine glioma line – cell-based, SU-DIPG-XIII, MIPE4.0, CellTiter-Glo, qHTS, dose response (AID 1347061; cut-off not given, nearly all actives have AC50 up to about 37 µM;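 note: cells exposed to compound for 48 hours before readout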); details: CellTiter-Glo ATP luminescence
[10] = viability loss in pontine glioma line – cell-based, SU-DIPG-IV, MIPE4.0, CellTiter-Glo, qHTS, dose response (AID 1347063; cut-off not given, nearly all actives have AC50 up to about 30 µM;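 note: compound exposure lasted 48 hours before the viability readout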); details: CellTiter-Glo ATP luminescence
[11] = chitosan synthesis blockers in C. neoformans – flow cytometry, Cibacron Brilliant Red staining (AID 1347148; call rule not given here;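 note: compound exposure lasted three days at 37 degrees C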); details: Cryptococcus neoformans chitosan, stronger effect = lower value; at 10 µM unless noted

Q: With `CNCCC(Oc1ccc(C(F)(F)F)cc1)c1ccccc1` (stereo unspecified) as the compound, how does the fluorescence slope change [1] read?
A: 110% (active)

Q: And the remaining activity [2]?
A: 124% (inactive)

Q: For `Nc1ncnc2c1ncn2[C@@H]1O[C@H](CO)[C@@H](O)[C@@H]1O`, which rescue above control [3] is on record?
A: -14.3

Q: And the inclusion score [4]?
A: 1.5

Q: What about the outcome [5] of the same compound?
A: inactive

Q: And the outcome [6]?
A: inactive

Q: And the outcome [7]?
A: inactive

Q: What about the outcome [8] of the same compound?
A: inactive

Q: With `CCc1ccc(CCOc2ccc(CC3SC(=O)NC3=O)cc2)nc1` (stereo unspecified) as the compound, how does the outcome [5] read?
A: inactive

Q: And the outcome [6]?
A: inactive

Q: And the outcome [7]?
A: inactive

Q: For `CS(=O)(=O)c1ccc(C2=C(c3ccccc3)C(=O)OC2)cc1`, which outcome [5] is on record?
A: inactive

Q: What about the outcome [9] of the same compound?
A: inactive

Q: What about the outcome [10] of the same compound?
A: inactive

Q: And the outcome [6]?
A: inactive

Q: And the outcome [7]?
A: inactive

Q: And the outcome [8]?
A: inactive

Q: For `O=[N+]([O-])c1cccc2cn[nH]c12`, which remaining activity [2] is on record?
A: 107% (inactive)

Q: With `CC(C)NCC(O)COc1ccc(CC(N)=O)cc1` (stereo unspecified) as the compound, how does the rescue above control [3] read?
A: -0.75

Q: What about the inclusion score [4] of the same compound?
A: 2

Q: What about the remaining activity [2] of the same compound?
A: 121% (inactive)

Q: Which remaining activity [2] does the source give for `CC[C@H](C)C(=O)O[C@H]1CCC=C2C=C[C@H](C)[C@H](CC[C@@H]3C[C@@H](O)CC(=O)O3)[C@H]21` here?
A: 123% (inactive)

Q: And the AC50 [5]?
A: 6.61 µM (active)

Q: What about the AC50 [7] of the same compound?
A: 23.5 µM (active)

Q: Which outcome [5] does the source give for `C[C@H](CCC(=O)O)[C@H]1CC[C@H]2[C@@H]3[C@@H](O)C[C@@H]4C[C@H](O)CC[C@]4(C)[C@H]3CC[C@]12C` here?
A: inactive

Q: And the outcome [10]?
A: inactive

Q: What about the outcome [7] of the same compound?
A: inactive

Q: What about the outcome [8] of the same compound?
A: inactive

Q: Which rescue above control [3] does the source give for `CC(CCc1ccccc1)NCC(O)c1ccc(O)c(C(N)=O)c1` (stereo unspecified) here?
A: 19.4

Q: What about the inclusion score [4] of the same compound?
A: 2

Q: Which outcome [6] does the source give for `C[C@]12CC[C@@H]3c4ccc(O)cc4CC[C@H]3[C@@H]1CC[C@@H]2O` here?
A: inactive

Q: And the fold fluorescence [11]?
A: 5.13 [at 183.6 µM] (inactive)

Q: With `Cc1ccc(N(CC2=NCCN2)c2cccc(O)c2)cc1` as the compound, how does the fluorescence slope change [1] read?
A: 72.4% (active)

Q: And the rescue above control [3]?
A: -6.1

Q: And the inclusion score [4]?
A: 2

Q: What about the outcome [5] of the same compound?
A: inactive

Q: And the outcome [9]?
A: inactive

Q: What about the outcome [6] of the same compound?
A: inactive

Q: What about the fold fluorescence [11] of the same compound?
A: 4.52 [at 177.7 µM] (inactive)

Q: With `CN(C)CCC(c1ccc(Cl)cc1)c1ccccn1` (stereo unspecified) as the compound, how does the fluorescence slope change [1] read?
A: 220% (active)

Q: And the rescue above control [3]?
A: 7.64

Q: What about the inclusion score [4] of the same compound?
A: 2

Q: For `CCN1CCN(C(=O)N[C@@H](C(=O)N[C@@H]2C(=O)N3[C@@H]2SC(C)(C)[C@@H]3C(=O)O)c2ccccc2)C(=O)C1=O`, which fluorescence slope change [1] is on record?
A: 1.5% (inactive)

Q: Which fluorescence slope change [1] does the source give for `COc1ccc2c3c1O[C@H]1C[C@@H](O)C=C[C@@]31CCN(C)C2` here?
A: 9.8% (inactive)

Q: And the rescue above control [3]?
A: 0.01

Q: What about the inclusion score [4] of the same compound?
A: 2

Q: And the remaining activity [2]?
A: 110% (inactive)

Q: And the outcome [9]?
A: inactive

Q: And the outcome [10]?
A: inactive

Q: With `CC(=O)O[C@]1(C(C)=O)CC[C@H]2[C@@H]3C[C@H](C)C4=CC(=O)CC[C@]4(C)[C@H]3CC[C@@]21C` as the compound, how does the outcome [10] read?
A: inactive

Q: What about the outcome [7] of the same compound?
A: inactive

Q: What about the outcome [8] of the same compound?
A: inactive

Q: Which outcome [10] does the source give for `C=CC1=C(C(=O)O)N2C(=O)[C@@H](NC(=O)/C(=N\O)c3csc(N)n3)[C@H]2SC1` (stereo in doubt) here?
A: inactive

Q: Which fluorescence slope change [1] does the source give for `CCCC1O[C@@H]2C[C@H]3[C@@H]4CCC5=CC(=O)C=C[C@]5(C)[C@H]4[C@@H](O)C[C@]3(C)[C@]2(C(=O)CO)O1` (stereo partly specified) here?
A: 56.9% (active)

Q: What about the remaining activity [2] of the same compound?
A: 98.4% (inactive) and 108% (inactive)

Q: With `OC[C@H]1O[C@@H](Oc2cc(O)cc(/C=C/c3ccc(O)cc3)c2)[C@H](O)[C@@H](O)[C@@H]1O` as the compound, how does the outcome [7] read?
A: inactive

Q: And the outcome [8]?
A: inactive

Q: What does the source list for `CC(=O)N=c1sc(S(N)(=O)=O)nn1C`?
A: fluorescence slope change [1]: 65.4% (active); rescue above control [3]: -0.14; inclusion score [4]: 2

Q: With `Cn1cc[nH]c1=S` as the compound, how does the fluorescence slope change [1] read?
A: 21.6% (inactive)

Q: And the rescue above control [3]?
A: -4.12

Q: What about the inclusion score [4] of the same compound?
A: 2

Q: Which results are given for `Nc1ccn([C@@H]2O[C@H](CO)[C@@H](O)C2O)c(=O)n1` (stereo partly specified)?
A: AC50 [5]: 0.263 µM (active); outcome [9]: inactive; outcome [6]: inactive; outcome [7]: inactive; outcome [8]: inactive

Q: What does the source list for `CC(C)[N+]1(C)C2CCC1CC(OC(=O)C(CO)c1ccccc1)C2` (stereo unspecified)?
A: remaining activity [2]: 98.6% (inactive); outcome [10]: inactive

Q: Which fluorescence slope change [1] does the source give for `CNCCC=C1c2ccccc2CCc2ccccc21` here?
A: 145% (active)

Reference: PubChem BioAssay
